Source: PubChem BioAssay AID463176 (Southern Research Specialized Biocontainment Screening …, 2010)
The source made the active and inactive calls.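 How the source made its calls: active means inhibition above 30% at one or more tested concentrations in the dose response; inactive means inhibition below 30% at every tested concentration.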

assay: PhoP-driven GFP reporter repression, Typhimurium – synthesized compounds, set 5, late-stage follow-up (AID 463176); details: S. Typhimurium PhoP-promoter GFP reporter, fluorescence, 4 h; series mostly up to 150 µM; inhibition: at the top concentration

inhibition, inactive:
Clc1ccc(C2Sc3ccccc3N=C3c4ccccc4CC32)cc1 (stereo unspecified) -7.91%
COc1cccc(NC(=O)N2CCCN(Cc3ccccc3F)C2)c1 25.4%
O=C1C2=C(Nc3ccccc3SC2c2cccc(Br)c2)c2ccccc21 (stereo unspecified) 13.8%
O=C1C2=C(Nc3ccccc3SC2c2ccc(Cl)cc2)c2ccccc21 (stereo unspecified) 29.2%
Cc1ccc(C2Sc3ccccc3N=C3c4ccccc4CC32)cc1 (stereo unspecified) -35.8%
O=C1C2=C(Nc3ccccc3SC2c2cccnc2)c2ccccc21 (stereo unspecified) 14%
